Assay results reported in the supplement of paper PMC6555819.

Tests used:
Assay in all cases: PBM binding z-score (relative to random genomic background probes); higher = stronger binding; sequences stand for … in GC…GCGATTGACAGCGTAGAATGAAGG
[1] = system: FXR:RXRa (NR concentration 270 nM, RXRa partner concentration 90 nM)
Method in brief: (§1)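 Each nuclear receptor dimer, without ligand, was incubated for 1 h on custom Agilent 4×180K protein-binding microarrays. Binding was detected with antibodies against each partner (one per run), and scanned fluorescence was regression-normalized. The binding z-scores are referenced to random human genomic background probes.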

[2] = system: LXRa:RXRa (NR concentration 270 nM, RXRa partner concentration 90 nM)
Method in brief: as §1

[3] = system: LXRa homodimer (NR concentration 270 nM)
Method in brief: as §1

[4] = system: LXRb:RXRa (NR concentration 270 nM, RXRa partner concentration 90 nM)
Method in brief: as §1

[5] = system: LXRb homodimer (NR concentration 270 nM)
Method in brief: as §1

[6] = system: PPARa:RXRa (NR concentration 270 nM, RXRa partner concentration 90 nM)
Method in brief: as §1

[7] = system: PPARg:RXRa (NR concentration 180 nM, RXRa partner concentration 90 nM)
Method in brief: as §1

[8] = system: PPARg:RXRa 270nM:90nM, anti-RXR (NR concentration 270 nM, RXRa partner concentration 90 nM)
Method in brief: as §1

[9] = system: PPARg:RXRa 30nM:10nM, anti-RXR (NR concentration 30 nM, RXRa partner concentration 10 nM)
Method in brief: as §1

[10] = system: PPARg:RXRa 90nM:30nM, anti-RXR (NR concentration 90 nM, RXRa partner concentration 30 nM)
Method in brief: as §1

[11] = system: PPARg:RXRa DBDmut IVT, anti-RXR (DBD mutation: RXRa K156A/R161A, NR concentration 270 nM, RXRa partner concentration 90 nM)
Method in brief: as §1

[12] = system: PPARg:RXRa IVT, anti-PPARg (NR concentration 270 nM, RXRa partner concentration 90 nM)
Method in brief: as §1

[13] = system: PPARg DBDmut:RXRa IVT, anti-PPARg (DBD mutation: PPARg1 K132A/R137A, NR concentration 270 nM, RXRa partner concentration 90 nM)
Method in brief: as §1

[14] = system: PPARg DBDmut IVT, anti-PPARg (DBD mutation: PPARg1 K132A/R137A, NR concentration 270 nM)
Method in brief: as §1

[15] = system: PPARg homodimer (NR concentration 180 nM)
Method in brief: as §1

[16] = system: PXR:RXRa (NR concentration 270 nM, RXRa partner concentration 90 nM)
Method in brief: as §1

[17] = system: PXR homodimer (NR concentration 270 nM)
Method in brief: as §1

[18] = system: RARa:RXR (NR concentration 270 nM, RXRa partner concentration 90 nM)
Method in brief: as §1

[19] = system: RARa homodimer (NR concentration 270 nM)
Method in brief: as §1

[20] = system: RARb:RXRa (NR concentration 270 nM, RXRa partner concentration 90 nM)
Method in brief: as §1

| Sequence | PBM binding z-score [1] | PBM binding z-score [2] | PBM binding z-score [3] | PBM binding z-score [4] | PBM binding z-score [5] | PBM binding z-score [6] | PBM binding z-score [7] | PBM binding z-score [8] | PBM binding z-score [9] | PBM binding z-score [10] | PBM binding z-score [11] | PBM binding z-score [12] | PBM binding z-score [13] | PBM binding z-score [14] | PBM binding z-score [15] | PBM binding z-score [16] | PBM binding z-score [17] | PBM binding z-score [18] | PBM binding z-score [19] | PBM binding z-score [20] |
| --- | --- | --- | --- | --- | --- | --- | --- | --- | --- | --- | --- | --- | --- | --- | --- | --- | --- | --- | --- | --- |
| CCGACTGGGGCATAAGTTTACCATAAGCCAGCCC | -0.352 | -0.207 | -0.448 | -0.337 | -0.91 | 0.222 | 1.66 | 2.44 | 0.241 | 1.74 | 3.09 | 2.55 | -0.897 | -1.31 | 0.107 | -0.336 | -0.547 | -0.262 | -0.566 | 0.68 |
| AGAAAGAGGTTACCAAAGATCAGGGAAACGCTTG | 2.31 | 6.51 | -0.18 | 3.65 | 0.0945 | 3.37 | 2.1 | 2.36 | 0.802 | 1.77 | 1.97 | 1.94 | 0.516 | 0.104 | 0.75 | 1.82 | -0.238 | 2.63 | 0.245 | 2.62 |
| ACTAGCAGGCCAAGTCTGGGTCACTCAAACAAAG | 0.226 | 0.263 | 0.0484 | 0.796 | -1.12 | 2.38 | 0.901 | 1.28 | 0.18 | 0.56 | 2.25 | 3.03 | -0.209 | -0.38 | 0.811 | 0.664 | -0.106 | 1.59 | -0.573 | 1.75 |
| TAGCCTTGGTCATTGGGCCAGTATAGTACGCATC | -0.646 | -0.599 | -0.698 | -0.456 | -0.537 | -0.217 | 0.338 | 0.117 | -0.34 | -0.429 | -0.486 | 0.545 | -0.509 | -0.603 | -0.625 | -0.515 | -0.596 | -0.324 | -0.586 | 0.69 |
| TCTTATAGATCAACAGGAGGTTAAGAAAGATCGA | 0.826 | 1.6 | 0.457 | 1.36 | 0.165 | 1.6 | 0.533 | 2.08 | 3.48 | 2.93 | 2.24 | 0.332 | 0.51 | 0.867 | 0.452 | 0.958 | 0.0264 | 1.46 | 0.64 | 0.877 |
| AGAATGAGGTTAAAATCAGGGAAACAGAATACAT | 2.65 | 2.59 | 0.234 | 2.08 | 0.345 | 3.69 | 2.3 | 2.46 | 0.879 | 1.7 | 2.34 | 2.5 | 0.82 | 1.18 | 0.858 | 1.17 | 0.655 | 1.9 | 0.961 | 1.59 |
| CCCACTGGGCCAAAAAGGTCATTGATGCCGATAA | 3.49 | 4.24 | 3.22 | 4.01 | 0.236 | 4.45 | 3.06 | 4.19 | 1.38 | 3.23 | 2.99 | 4.17 | -1.05 | -0.939 | 3.72 | 4.91 | 4.6 | 5.4 | 1.88 | 4.02 |
